Laboratory results taken from PubChem BioAssay AID624330 (Southern Research Specialized Biocontainment Screening …, 2012).
In all, about 340,000 compounds went through this assay and about 2,100 (0.62%) were called active.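 The calls were made as follows: active = first-screen hits whose inhibition reached a set limit at any dose in the follow-up dose series; inconclusive = inhibition above the set first-screen limit but never retested; inactive = the rest.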 Only a sample is shown. Results with a measured potency or affinity are listed apart.

biological target: Rac GTPase-activating protein 1 (Homo sapiens) (UniProt Q9H0H5); assay: blockers of MgcRacGAP-driven Rac1 GTP hydrolysis – biochemical, ADP Hunter fluorescence, primary and confirmatory, confirmation (AID 624330); settings: MgcRacGAP-stimulated Rac1 GTP hydrolysis, at 30 µM, active compounds read high, GST-tagged Rac1 F28L mutant substrate;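 also: fluorescence reports GDP produced by GAP-driven GTP hydrolysis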
Sequence (Q9H0H5 whole entry, looked up): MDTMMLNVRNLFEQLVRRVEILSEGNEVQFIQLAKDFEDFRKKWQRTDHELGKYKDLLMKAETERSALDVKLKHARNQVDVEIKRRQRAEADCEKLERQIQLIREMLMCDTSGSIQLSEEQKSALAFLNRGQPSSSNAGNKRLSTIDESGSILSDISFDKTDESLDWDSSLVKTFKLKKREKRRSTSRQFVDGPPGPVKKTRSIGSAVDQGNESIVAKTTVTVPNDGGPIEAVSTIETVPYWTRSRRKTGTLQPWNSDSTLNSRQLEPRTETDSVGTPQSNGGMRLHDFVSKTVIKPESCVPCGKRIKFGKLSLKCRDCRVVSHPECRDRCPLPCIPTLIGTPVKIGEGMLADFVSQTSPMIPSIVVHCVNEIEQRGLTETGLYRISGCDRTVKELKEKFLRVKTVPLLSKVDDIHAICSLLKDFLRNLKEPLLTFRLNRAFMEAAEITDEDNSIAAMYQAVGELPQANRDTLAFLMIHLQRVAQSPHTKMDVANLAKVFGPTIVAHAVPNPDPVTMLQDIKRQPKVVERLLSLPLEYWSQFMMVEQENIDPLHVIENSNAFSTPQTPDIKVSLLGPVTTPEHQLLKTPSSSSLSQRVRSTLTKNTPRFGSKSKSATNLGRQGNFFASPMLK

inhibition, inactive:
N#Cc1ccc(N/N=C/c2ccccc2)c([N+](=O)[O-])c1 2.61%, Cc1sc(NC(=O)c2ccc(F)cc2)c(CN2CCCCCC2)c1C 13.7%, CCn1c(CC(=O)Nc2ccc(Cl)c(Cl)c2)nnc1SCc1ccc(Cl)cc1 11.6%, Cc1sc2ncn(CC(=O)N3CCCCC3)c(=O)c2c1C 6.45%, O=C(Nc1ccncc1)C1CC(=O)N(c2ccccc2)C1 (stereo not drawn) 0.29%, CCN1C(=O)[C@H]2[C@@H](c3ccc(Cl)cc3)N3C(=O)CN(Cc4ccccc4)C(=O)[C@@]3(C)[C@H]2C1=O 5.83%, CCOc1ccc(NCCC#N)cc1 30.3%, N#CCCNc1ccc(OCCC#N)cc1 11.4%, CCC(=O)Nc1cccc(C(=O)/C=C/c2cc(Br)ccc2OC)c1 7.87%, CCC(CO)N=C1CC(C)(C)CC(=O)/C1=C(/O)CCCN1C(=O)c2ccccc2C1=O (stereo not drawn) 0.34%, COc1cc2nc(N3CCN(C(=O)c4ccco4)CC3)nc(N)c2cc1OC 17.7%, COc1cc2nc(N3CCN(c4cc(C)ccc4C)CC3)nc(N)c2cc1OC 4.78%, COC(=O)[C@H](CC(C)C)NC(=O)NCCCc1ccccc1 3.77%, O=C(CCNS(=O)(=O)c1cccc2nsnc12)NCCC1=CCCCC1 11.7%, Cc1cccc(OCC(=O)Nc2ccc3c(C)cc(=O)oc3c2)c1 -2.83%, Nc1ccc(N2CCCCC2)cc1N1CCCCC1 10.4%, Nc1nc(N2CCN(c3ccc(F)cc3)CC2)n[nH]1 12.1%, CN1CCN(S(=O)(=O)c2ccc(N)cc2)CC1 -0.77%, CC(=O)N1CCN(c2ccc([N+](=O)[O-])cc2)CC1 5.88%, CC(=O)Nc1ccc(N2CCN(C(C)=O)CC2)cc1 8.62%, CN1CCN(c2ccc(C(=O)c3ccc(F)cc3)cc2)CC1 12.6%, Cc1nn(-c2cc(N3CCCCC3)ccc2N)c(=O)c2ccccc12 12.5%, N#Cc1ccc(N2CCN(c3ccc(F)cc3)CC2)cc1 7.18%, OCC1CCCN(C(=S)NCCc2ccccc2)C1 (stereo not drawn) 2.94%, O=C(Cn1cnc2c(nnn2Cc2ccc(Cl)cc2)c1=O)NC1CCCC1 7.49%, COc1cc(SC)ccc1C(=O)OCC(=O)NCCC1=CCCCC1 -5.82%, C=CCn1c(SC(C)C(=O)NC2CC2)nnc1-c1ccoc1C (stereo not drawn) 4.4%, CCOc1cccc(C(=O)NNC(=O)C2C3C=CC(C3)C2C(=O)O)c1 (stereo not drawn) 5.45%, CCCN1Cc2cccc(C(=O)NCCc3ccccc3)c2C1=O 5.13%, Cc1ccc(-c2nn(-c3ccccc3)cc2C(=O)Nc2ccc(C)c(S(=O)(=O)N3CCOCC3)c2)cc1 -2.39%, COc1ccc(C(CNS(=O)(=O)c2ccccc2)N2CCN(C)CC2)cc1 (stereo not drawn) 1.91%, O=C(c1cccs1)N1CCN(c2ccc(F)cc2)CC1 13.3%, O=C(CSc1ccccc1)Nc1ccc(N2CCN(c3ccccc3)CC2)c(F)c1 5.08%, CCN1CCN(c2ccc(NC(=O)c3ccc(Br)o3)cc2)CC1 8.5%, O=C(Nc1ccc(N2CCN(c3ccccc3)CC2)c(F)c1)C1CC1 5.36%, CCN1CCN(c2ccc(NC(=O)Cc3ccccc3)cc2)CC1 6.87%, O=C(c1cccs1)N1CCN(c2ccccc2)CC1 -0.45%, Cc1ccccc1C(=O)Nc1cc(NC(=O)c2ccccc2C)cc(C(=O)O)c1 10.1%, O=S(=O)(c1ccc(F)cc1)c1nc(-c2ccccc2)oc1N1CCOCC1 9.44%, CC(=O)c1cccc(NC(=O)Cn2cnc(S(=O)(=O)N3CCCCC3)c2)c1 2.19%, CCS(=O)(=O)N1Cc2ccccc2CC1C(=O)N(C)Cc1ccc(OC)cc1OC (stereo not drawn) 5.19%, CCOc1cccc(-c2c(C(=O)N/N=C/c3ccc(C)s3)nnn2-c2nonc2N)c1 0.29%, COc1ccc(C2SCCN2S(=O)(=O)c2ccc(F)cc2)cc1OC (stereo not drawn) 6.1%, O=C(NCCCN1CCCC1=O)c1cccc(S(=O)(=O)N2CCN(c3ccc(F)cc3)CC2)c1 1.69%, COc1cccc(CNc2cnc3ccccc3c2)c1O 1.26%, COc1ccc(NC(=O)CSc2nc3ccccc3cc2Cc2ccccc2)cc1 3.45%, COc1ccc2[nH]c(=O)c(CNc3ccccc3)cc2c1 9.73%, COc1ccc(C(=O)NCc2cc(C)nc3ccccc23)cc1 -16.4%, CCOc1ccc(NCc2cc3cc(OC)ccc3[nH]c2=O)cc1 15.8%, COc1ccc(Nc2c3ccccc3nc3ccccc23)cc1 17.9%, COc1ccc(-c2cccc([C@H]3[C@@H]4C=CCC[C@@]4(C)C(=O)N3Cc3ccccc3)c2)cc1 12.4%, Cc1cccc(C(=O)Nc2cc(NC(=O)c3cccs3)ccc2C)c1 5.54%, CCOc1ccccc1CN1CCN(C2CCSCC2)CC1CCO (stereo not drawn) 7.4%, CN(CC(=O)Nc1ccc(SC(F)F)cc1)C1CCCCC1 9.96%, Nc1ccc2cn[nH]c2c1 2.65%, Nc1ccc2nc(-c3cccc(-c4nc5ccc(N)cc5[nH]4)n3)[nH]c2c1 16.5%, COc1ccc(-c2cc(CCCC(=O)NCCc3ccc(OC)cc3OC)no2)cc1 -0.07%, Cc1sc2nc(CN3CCOCC3)nc(Cl)c2c1C 5.87%, Cc1sc2nc(CN3CCOCC3)nc(N3CCC(C(N)=O)CC3)c2c1C -3.61%, CCC(=O)Nc1cccc(NC(=O)CSc2nc3c(c(=O)n(C)c(=O)n3C)n2C)c1 7.76%, O=C(COc1ccc2ccc(=O)oc2c1)N1CCc2ccccc21 -9.6%, CC(N=c1ccccn1C(=O)Nc1cccc(C(F)(F)F)c1)c1ccco1 (stereo not drawn) 2.17%, CCN(CC(=O)NC(=O)NCc1ccccc1)Cc1ccccc1 3.08%, CN1CCN(CC(=O)NN(Cc2ccccc2)c2ccccc2)CC1 31.6%, CC(C)(O)C(=O)NN(Cc1ccccc1)c1ccccc1 4.09%, O=C(CN1CCCCC1)NN(Cc1ccccc1)c1ccccc1 10.1%, CCCc1cc(=O)[nH]c(SCC(=O)c2cc(C)n(CC3CCCO3)c2C)n1 (stereo not drawn) 4.29%, Cc1ccc(S(=O)(=O)NC(C)C(=O)N2CCOCCOCCOCCOCC2)cc1 (stereo not drawn) 9.08%, CCc1ccc(NC(=O)C2CCN(S(=O)(=O)c3ccc4c(c3)NC(=O)CO4)CC2)cc1 -14%, COc1cc(/C=C(/C(=O)O)c2ccc(-c3ccccc3)cc2)cc(OC)c1OC 7.82%, Cn1c(=O)cc(-c2ccccc2)c2ccccc21 5.87%, O=C1/C(=C/c2ccc([N+](=O)[O-])cc2)C=C(c2ccccc2)N1c1ccccc1 15.2%, CC(C)n1c2ccccc2c2cc([N+](=O)[O-])ccc21 10.7%, Cn1c(-c2ccccc2)cc(=O)c2ccccc21 12.4%, COc1cc(/C=C2\C(=O)ON=C2c2ccccc2)cc(OC)c1OC 15%, CC(=O)Nc1ccc(NC(=O)CSc2nnc(-c3cccs3)n2C)cc1 5.9%, O=C(/C=C/c1cccc([N+](=O)[O-])c1)NCc1ccccc1 2.96%, CCCCOc1cccc(/C=C(\C#N)C(=O)NC2CC2)c1 4.72%, CC(C)(C)OC(=O)C[C@@H]1C/C=C\C[C@@H](CC(=O)N[C@H](CO)Cc2ccccc2)C(=O)N2CCC[C@@H]2COC1=O 4.93%, CN(CCO)c1ncnc2c1sc1nc(N3CCOCC3)c3c(c12)CCC3 13.9%, O=C(CCl)N(c1ccccc1)c1ccccc1 5.65%, Cc1cc(C(=O)NNC(=O)C2CCCC2)c(C)o1 4.19%, Cc1cnc(NC(=O)c2cccs2)s1 0.1%, NC(=O)C[C@H](N)c1cn([C@@H](CC(N)=O)C(=O)N2CCNCC2)nn1 -0.03%, CN(CC1CCCN(CCc2ccc(Cl)cc2)C1)C(=O)C(=O)c1ccco1 (stereo not drawn) 6.85%, Cc1ccn2cc(C(=O)N3CCN(c4cnn(-c5ccccc5)c(=O)c4Cl)CC3)nc2c1 2.32%, O=C(NCc1ccccc1)NS(=O)(=O)c1ccccc1Cl 2.6%, CCCCCCCCCCCCCCCC[N+](C)(C)CC 18.7%, CCCCCCCCCCCCCCCC[N+](C)(C)CCl 15.1%, COc1ccc(CNC(=O)C(C)N(Cc2ccco2)C(=O)c2snc(C(N)=O)c2N)cc1 (stereo not drawn) -8.32%, C=CCNCC(=O)N1N=C(c2ccc3ccccc3c2)CC1c1ccc(OC)cc1 (stereo not drawn) 6.55%, COc1ccc(C2CC(c3ccc4ccccc4c3)=NN2C(=O)CSc2ncccn2)cc1 (stereo not drawn) 7.23%, CN(C)CC1CCC/C(=C\c2ccc(OC(=O)c3ccc(Cl)cc3)cc2)C1=O (stereo not drawn) 2.37%, COc1ccc(CCNC(=O)CCOc2ccc(C(C)(C)C)cc2)cc1OC 3.35%, CC(=O)Nc1nnc(S(N)(=O)=O)s1 1.42%, Cc1nnc(NC(=O)c2ccco2)s1 4.57%, Cc1ccc(-c2nnc(NC(=O)c3ccco3)s2)cc1 6.39%, CC(=O)Nc1nnc(C)s1 9.89%
